# Assay results as given in PubChem BioAssay AID1878 (Sanford-Burnham Center for Chemical Genomics, 2009).
# In all, about 1,000 compounds went through this assay and about 200 (20%) were called active. Not all results are given here. Results with a measured potency or affinity are listed apart. Values without a mark were called inactive. Rule as the data show it: active = inhibition above about 55%; inactive = the rest.
# Biological target: Dual specificity protein phosphatase 3 (Homo sapiens) (UniProt P51452)
# Assay: VHR1 phosphatase inhibitors, biochemical (AID 1878)
# Settings: recombinant VHR phosphatase, fluorogenic substrate; at 13.3 µM; hits give high values
# Sequence of Dual specificity protein phosphatase 3 (Homo sapiens) (P51452 whole entry, looked up): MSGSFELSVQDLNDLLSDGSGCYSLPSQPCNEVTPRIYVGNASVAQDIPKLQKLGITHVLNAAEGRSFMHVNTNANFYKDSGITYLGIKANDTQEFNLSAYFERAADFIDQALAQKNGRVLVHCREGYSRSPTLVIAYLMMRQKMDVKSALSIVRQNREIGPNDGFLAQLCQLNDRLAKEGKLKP
row,SMILES,inhibition
1,O=C(O)C1Nc2c(Cl)cc(Cl)cc2C2C=CCC12 (stereo not given),89.8% (active)
2,Cc1nc([N+](=O)[O-])cn1Cc1cccc2ccccc12,-13.3%
3,CC(C)(C)CC(=O)Nc1ccc(-c2nnc3n2CCCCC3)cc1,27.9%
4,COc1ccc(Cl)cc1-n1c(=S)sc2c(=O)n(-c3ccc(F)cc3)c(SCC(=O)O)nc21,-3.3%
5,Cn1c(=O)c2c(ncn2CCOc2ccc(F)cc2)n(C)c1=O,-6.4%
6,COc1ccc(CN(C)C(=O)c2cccc(NS(=O)(=O)c3ccccc3)c2)cc1F,6%
7,COc1ccc(OC)c(NC(=O)CCN2CCN(c3ccccc3OC)CC2)c1,6.9%
8,Clc1ccc(Cl)c(OCCCCN2CCCCC2)c1,-4.8%
9,CC(=O)OC1CC2(C)/C(=N\O)CCC2C2CCc3cc(O)ccc3C12 (stereo not given),-5.1%
10,CN(CCO)c1nc(N)c2c(N)nc3c(c2c1C#N)CC(=O)N3C1CCCC1,2.2%
11,CC1CCCN(CCCNC(=O)c2ccc3c(c2)N(Cc2ccccc2F)C(=O)c2ccccc2S3(=O)=O)C1 (stereo not given),-12.5%
12,Cc1ccc(OCC(=O)Nc2ccc(C(N)=O)cc2)cc1,19.4%
13,Cc1ccc(NC(=O)NCCN2CCCCC2)cc1C,-2%
14,Cc1ccc(F)c(CNC(=O)C2CCC(=O)N(Cc3ccccn3)C2)c1F (stereo not given),1.1%
15,O=C(O)c1ccc(NC(=S)NC(=O)C(c2ccccc2)c2ccccc2)cc1,-6.3%
16,CCN(CC)CCCNC(=O)c1ccc(C)c(NC(=O)C2=C(C)OCCS2)c1,5.7%
17,Cc1ccc2nc(NC(=O)C3CC3C)sc2c1 (stereo not given),-7.4%
18,O=C(NC(=S)Nc1ccccn1)c1ccc(-c2ccccc2)cc1,0.9%
19,NC(=O)C(c1ccccc1)c1ccc(C(=O)c2ccccc2)cc1 (stereo not given),-3.2%
20,COc1ccc(O)c(CN2CCN(CCCc3ccccc3)C(CCO)C2)c1 (stereo not given),-8%

row,SMILES,inhibition
1,COc1cc(CCC(=O)NCc2ccc3c(c2)OCO3)cc(OC)c1OC,0.3%
2,O=C(CSc1nnc(-c2ccccc2)o1)c1ccc2c(c1)OCCO2,-8.7%
3,Cc1ccc(C(=O)Nc2ccccc2N2CCCC2)cc1,21%
4,COc1ccc(C(=O)C2CCCN(C(=O)c3cccc(N(C)C)c3)C2)cc1OC (stereo not given),16.4%
5,O=C(Nc1cc([N+](=O)[O-])ccc1O)c1cccc(C(=O)Nc2cc([N+](=O)[O-])ccc2O)c1,98.4% (active)
6,Cc1ccc(CNS(=O)(=O)c2c(C)[nH]c(=O)[nH]c2=O)cc1,-4.8%
7,COc1ccc(-c2cc3nc4ccccc4n3c(N)c2C#N)cc1,95.4% (active)
8,Cc1nn(CC(=O)NCCCN2CC(C)CC(C)C2)c(=O)c2cccn12 (stereo not given),-10.3%
9,Cc1ccc(NC(=O)CCS(=O)(=O)c2ccc3c(c2)NC(=O)C(C)S3)nc1 (stereo not given),-1.8%
10,COc1cc(OC)nc(Oc2ccc(N)c(C)c2)n1,17.4%
11,Nc1ccc2nc3c(=O)[nH]c(=S)[nH]c3nc2c1,61.5% (active)
12,CC(O)CNc1nc2c(c(=O)n(Cc3ccc(Cl)cc3)c(=O)n2C)n1C (stereo not given),27.1%
13,Oc1ccc(C23CC4CC(CC(C4)C2)C3)cc1O,5.9%
14,CC(=O)N1c2ccc(S(=O)(=O)N(C)CC(=O)Nc3cccc(C)c3)cc2CC1C (stereo not given),-2.3%
15,CCC(Sc1nnc(-c2ccco2)n1C)C(=O)Nc1nnc(C)s1 (stereo not given),-1.6%
16,O=C(Cc1ccccc1)Nc1ccc(C(=O)Nc2ccc(O)cc2)cc1,1.2%
17,CC1CCCCN1C(=O)CCC(=O)Nc1nnc(C2CCCCC2)s1 (stereo not given),-7.6%
18,COc1ccc2c(c1)cc(C(=O)N[C@@H](Cc1ccccc1)C(=O)N[C@@H](C)C(=O)O)n2C,-10.4%
19,O=C(Nc1ccccc1F)N1CCc2ccccc2C1,-0.6%
20,C=C(C)CCC(C)N1CCC(n2nccc2NC(=O)CCCc2ccccc2)CC1 (stereo not given),-2.3%

row,SMILES,inhibition
1,COc1cc(C(=O)N2CCc3ccccc32)c([N+](=O)[O-])cc1OC,26.5%
2,O=C(O)CCC(=O)N1N=C(c2ccccc2)CC1c1ccc(Br)cc1 (stereo not given),-7.5%
3,COc1ccc2c(C)nc(N/C(N)=N/S(=O)(=O)c3ccc(C)cc3)nc2c1,26.9%
4,CCC(C)N(C(=O)c1csnn1)C(C(=O)NC1CCCC1)c1ccccc1F (stereo not given),10%
5,O=C(CNCCc1ccccc1)Nc1ccc(C(=O)N2CCCCC2)cc1,3.1%
6,COc1ccc(C2NC(=O)CCC2[N+](=O)[O-])cc1OC (stereo not given),-5.6%
7,CCNC(=O)c1cc(Br)ccc1Cl,-8.7%
8,COC(=O)c1ccc(COc2ccc(F)cc2)o1,27.9%
9,CC1=CC(=C2C=CC(=O)C=C2)C=C(C)N1C,4.7%
10,O=C(O)c1ccc(-n2cccc2/C=C2/SC(=O)N(CC(=O)N3CCCC3)C2=O)cc1,96.8% (active)
11,COc1ccc(NC(=S)NCCCN2CCCC2=O)c(OC)c1,47.4%
12,Cc1ccc(NC(=O)Nc2nnc(-c3ccncc3)s2)cc1C,94.2% (active)
13,CC1CCCN(CCCNC(=O)C2CC(=O)N(CCc3ccccc3)C2)C1 (stereo not given),-5.4%
14,c1cc(-c2nnc3sc(C4CCCCC4)nn23)ccn1,-3.4%
15,Cc1nn(CC(=O)NCCCN2CCCCC2)c(=O)c2cc(-c3ccccc3)nn12,22.8%
16,O=C(N=C1SC2CS(=O)(=O)CC2N1Cc1ccccc1)C1CCCO1 (stereo not given),-9.5%
17,COc1ccc(CNCC(O)(c2ccccc2)c2ccc(F)cc2)cc1OC (stereo not given),13%
18,COc1ccc(NC(=O)Cc2nnc(SCC(=O)NC3CCCC3)n2C)cc1,-4.1%
19,Cc1ccc(NC(=O)CNC(=O)N2CC(=O)Nc3ccccc32)cc1F,15.4%
20,CCN1CCN(C(CNS(=O)(=O)c2ccc(OC)c(C)c2)c2cccnc2)CC1 (stereo not given),-7.5%
